Assay outcomes as filed in PubChem.
An excerpt weighted towards active compounds, which were near 1.8% of everything screened.
Sa RN4220 lethal: kills Staphylococcus aureus RN4220. S. aureus RN4220 growth, OD600, 16 h. inhibition, % (concentration not given with the values). 330,000 compounds, 0.33% hits; in the data active means inhibition above about 85%;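 further: plate controls were untreated cells for no effect and reference antibiotic for full effect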
Sa ugtP lethal: compounds lethal to S. aureus RN4220 ugtP deletion mutant. OD600 growth, 16 h. growth inhibition, % (concentration not given with the values). 330,000 compounds, 0.54% hits. AID 1259309; in the data active means growth inhibition above about 68%;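 further: plate controls were untreated wells for no effect and antibiotic for full effect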
PriA SSB inh: blocks PriA binding to SSB C-terminal tail; AlphaScreen SSBct-PriA binding, biotinylated peptide; inhibition, % at 33 µM; 430,000 compounds, 0.6% hits; in the data active means inhibition mostly above about 37%, no sharp cut-off; inactive means mostly below about 20%;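 further: plate controls were negative control peptide for no effect and reference peptide for full effect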
PfHsp40 yeast: compounds rescuing yeast from Plasmodium falciparum HSP40 toxicity; S. cerevisiae expressing PfHsp40, growth rescue, ATP luminescence; growth rescue, % at 12.5 µM; 340,000 compounds, 0.68% hits; in the data active means growth rescue above about 28%, passing the limit was not always enough;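 further: yeast W303a lacking pdr1 and pdr3 grown in galactose medium; growth measured after three days at 30 °C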
Mtb hypoxia inh: Mtb hypoxia fluorescent reporter inhibition; AID 1159583; fluorescence inhibition, % (no concentration beside the values); 300,000 compounds, 0.1% hits; M. tuberculosis hypoxia-regulated fluorescent reporter, fluorescence; in the data active means fluorescence inhibition mostly above about 23%, no sharp cut-off; inactive means mostly below about 17%
VHR inh abs: blocks human VHR1 dual specificity phosphatase. P51452. recombinant VHR phosphatase, pNPP absorbance. inhibition, % at 13.3 µM. 290,000 compounds, 0.52% hits; in the data active means inhibition above about 50%
Target sequence (P51452 whole entry, looked up): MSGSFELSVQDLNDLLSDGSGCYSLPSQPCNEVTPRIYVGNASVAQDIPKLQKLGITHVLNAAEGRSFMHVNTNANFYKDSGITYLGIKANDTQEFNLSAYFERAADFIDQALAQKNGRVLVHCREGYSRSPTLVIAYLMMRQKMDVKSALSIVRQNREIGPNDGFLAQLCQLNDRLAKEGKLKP
* marks the source's active call; other numbers are inactive results; / = not tested or not shown.

SMILES | Sa RN4220 lethal | Sa ugtP lethal | PriA SSB inh | PfHsp40 yeast | Mtb hypoxia inh | VHR inh abs
CCCNC(=O)c1cc(Cl)c(NC(=O)C2=C(C)OCCS2)cc1OC | 1.3 | -6.1 | -2.3 | -2.3 | 3.2 | 56.9*
C=CC[C@@H](CC(=O)N[C@@H](CO)Cc1ccccc1)C(=O)N[C@H](COC(=O)[C@@H](CC=C)Cc1ccc(F)cc1)Cc1c[nH]c2ccccc12 | / | / | 1.4 | 0.5 | / | /
O=C(O)C[C@H](CC(=O)Nc1ccc(CC(=O)N2CCOCC2)cc1)c1cccs1 | / | / | -6.0 | / | / | /
O=C(Nc1nc2c(Cl)cc(Cl)cc2s1)c1ccc(N2C(=O)CCC2=O)cc1 | / | / | -3.0 | / | / | /
Cc1ccc(NC(=O)CSc2nnc(NC(=O)CN3CCOCC3)s2)cc1 | 0.6 | 0.2 | -9.8 | 0.5 | 1.0 | -24.6
COc1ccc(C(=O)Nc2ccc3c(c2)nc(CN2CCN(C(C)=O)CC2)n3C)cc1 | -0.7 | 5.5 | -4.7 | -1.5 | / | 18.9
O=C(CN1CCCC1)N/N=C/c1c(O)ccc2ccccc12 | / | / | / | 52.5* | / | 25.2
Cc1nc2ccccc2n1C(=O)/C=C\C(=O)O | / | / | 11.0 | / | / | /
CCOC(=O)N1CCN(C(=O)/C=C/c2cccs2)CC1 | / | / | 11.0 | / | / | /
O=C(CCCn1nnnc1CN1CCOCC1)N1CCC(c2ccc(F)cc2)C1 (configuration not stated) | 0.8 | -0.5 | 38.5* | 0.6 | -4.4 | -9.4
FC(F)(F)c1cccc(NC(=S)Nc2ccc(Cl)c(Cl)c2)c1 | 100.8* | 100.6* | -18.3 | 0.2 | 10.0 | 8.8
CCn1cc(CNC(=O)CSc2nc(-c3ccc(OC)c(OC)c3)cc(C(F)(F)F)n2)c(C)n1 | 3.7 | 5.6 | 7.8 | 0.6 | -0.3 | 51.3*
COc1cccc(CSc2nc(CC(=O)NC(C)c3ccccc3)cc(=O)[nH]2)c1 (configuration not stated) | / | / | -4.0 | / | / | /
COc1ccccc1OCCCCN1CCCCC1 | 4.5 | 7.7 | -9.0 | -0.2 | 3.0 | 51.3*
Cc1cc(NC(=O)C(=O)NCCCCN2CCOC(c3ccccc3)C2)no1 (configuration not stated) | / | / | -7.0 | / | / | /
O=[N+]([O-])c1cc(F)c(N2CCCC2)cc1N1CCc2ccccc2C1 | / | / | 32.8 | / | / | /
COc1cccc(-c2nc(COC(=O)c3nnn(-c4ccc(C)c(C)c4)c3C)c(C)o2)c1OC | / | / | -3.0 | / | / | /
CN1C(=O)CC(Nc2cccc3cccc(N)c23)C1=O (configuration not stated) | -1.0 | 4.2 | 6.4 | -0.4 | 9.1 | 58.3*
CCC(CC)c1nnc(NC(=O)c2c(-c3ccccc3)noc2C)s1 | 3.6 | 5.7 | -1.4 | 0.2 | / | 50.0*
CC(C)(C)c1ccc(C(=O)CC(Sc2ccc(Cl)cc2)C(=O)O)cc1 (configuration not stated) | -3.5 | 55.2 | 0.4 | 75.1* | 0.2 | 25.6
O=c1c2c(-c3cccs3)csc2ncn1N=Cc1ccccn1 | 0.6 | -1.8 | -18.4 | / | -7.2 | /
COc1ccc(/C=N/NC(=O)c2nc(-c3ccccc3)n(-c3ccccc3)n2)c(O)c1 | / | / | / | 71.5* | / | -3.9
O=C(CNC(=O)c1ccc(S(=O)(=O)N2CCCC2)cc1)NN=Cc1ccc(Cl)cc1Cl | -1.0 | 1.2 | -12.9 | / | 0.7 | /
c1ccc(CCNc2ccnc3cc4ccccc4cc23)cc1 | 58.0 | 8.5 | 3.2 | 188.9* | / | 24.9
CC(=O)Oc1c(C)c(=O)n(C)c2ccccc12 | 0.2 | -1.0 | 1.5 | -2.5 | -3.5 | -14.0
SMILES | Sa RN4220 lethal | Sa ugtP lethal | PriA SSB inh | PfHsp40 yeast | Mtb hypoxia inh | VHR inh abs
CN(C)S(=O)(=O)c1ccc(C(=O)Nc2nc(-c3ccccn3)cs2)cc1 | / | / | 31.1 | / | / | /
COCCNc1nc2ccccc2n2cnnc12 | 4.1 | 2.5 | -6.0 | -0.3 | 15.9 | 9.5
CCOc1cc(C2C(C#N)=C(N)OC(C)=C2C(C)=O)cc(Br)c1O (configuration not stated) | 3.2 | -0.1 | -9.6 | -0.8 | 5.8 | 50.0*
Cn1c(=O)oc2cc(S(=O)(=O)N3CCCC(C(=O)NCC4COc5ccccc5O4)C3)ccc21 (configuration not stated) | 2.6 | 12.6 | 104.2* | 0.0 | 9.9 | 32.1
CCCCCNC(=O)c1c[nH]c2ccc(S(=O)(=O)N3CCc4ccccc4C3)cc2c1=O | / | / | 8.0 | / | / | /
C=C(C)CNC(=S)NNC(=O)CCn1c2cc(Cl)ccc2c2ccc(Cl)cc21 | 7.3 | -17.6 | -7.0 | 3.4 | -4.2 | -7.9
Cc1ccc(C(=O)NCCCNCCCNC(=O)c2ccc(C)nc2)cn1 | -2.2 | 0.6 | -16.8 | 0.0 | -10.7 | 4.3
O=C(CN1CC(=O)Oc2ccccc21)Nc1nc(-c2ccccn2)cs1 | / | / | 100.0* | / | / | /
Nc1ncnc2c1ncn2C1O[C@H](CO)[C@@H](O)[C@@H]1O (some centres not stated) | / | / | -9.3 | -0.1 | / | /
CCCN1CCCc2cc(CCNC(=O)C(C)(C)C)ccc21 | / | / | 51.0* | / | / | /
Cc1nnc(SCC2=C(C(=O)O)N3C(=O)[C@@H](NC(=O)Cn4cnnn4)[C@H]3SC2)s1 | 97.4* | 100.4* | -2.5 | -1.3 | / | -14.6
CC1=CC(C)(C)N(S(=O)(=O)c2ccc(C)cc2)c2ccc(C)cc21 | 2.5 | 80.1 | -16.4 | 165.1* | 1.5 | 31.2
O=C(Nc1nc(-c2ccccn2)cs1)C1CC1 | 5.4 | 2.4 | 104.2* | -0.3 | -1.9 | 3.4
Cc1c(C(=O)Nc2ccncc2)sc2nc(-c3ccccc3)cn12 | -11.5 | -10.9 | -8.7 | 0.6 | 9.9 | -13.1
O=c1c2nncn2c2cc(C(F)(F)F)ccc2n1CCNc1ncc(C(F)(F)F)cc1Cl | -0.9 | 4.4 | -3.4 | -0.2 | 12.2 | 12.7
COc1ccc(Oc2cc(C)c3cccc(C)c3n2)cc1 | -5.7 | 95.7* | -16.0 | 0.7 | / | 1.6
CCn1cc(C(=O)O)c(=O)c2cnc(N3CCN(C(=S)Nc4ccccc4)CC3)nc21 | 17.4 | 4.4 | -9.4 | 1.2 | -7.3 | 20.5
